# Inconclusive results are not listed. Unmarked numbers belong to inactive results. Calls of active or inactive are those of the source. The call rests on the fitted dose curve; in most records, active means well fitted cell-killing curve with a large enough effect; inconclusive means small, poorly fitted or top-dose-only effect; inactive means flat fitted curve, though single readings scatter.
# Test: Cell Viability - NIH 3T3 (AID 541); further: nearly all actives have a fitted effect of over 25% in size;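 on activity change, negative = cytotoxicity: plate controls were DMSO alone for no effect and tamoxifen positive control for full effect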
# Conditions: NIH 3T3 cell viability, qHTS; activity change, negative = cytotoxicity: at 92.2 µM (top of the series)
# Description: NIH Chemical Genomics Center [NCGC]
# NIH Molecular Libraries Screening Centers Network [MLSCN]
# National Institutes of Environmental Health Sciences [NIEHS]
# National Toxicology Program [NTP]
# We have developed a 1536-well cell-based assay for quantitative high throughput screening (qHTS) against a number of cell lines to determine in vitro cytotoxicity of small molecules. This particular assay uses the NIH 3T3 fibroblast cell line which is established from NIH Swiss mouse embryo.
# NCGC Assay Protocol Summary:
# The CellTiter-Glo luminescent cell viability assay (Promega) is a homogeneous method to measure the number of viable cells in culture. The end point readout of this assay is based on quantitation of intracellular ATP, an indicator of metabolic activity, using the luciferase reaction. Luciferase catalyzes the oxidation of beetle Luciferin to oxyluciferin and light in the presence of ATP. The luminescent signal is proportional to amount of ATP present.
# Using the CellTiter-Glo luminescent cell viability assay, the amount of cellular ATP was measured in the NIH 3T3 cell line with complete culture medium following compound treatment for 40 hours. The assay was performed in opaque white Kalypsys 1536-well plates. In the screen, tamoxifen and doxorubicin were used as positive controls. Library compounds were measured for their ability to cause acute toxicity in the cell line, as reflected by a decrease in intracellular ATP levels, in a concentration-dependent manner. […] AC50 values were determined from concentration-response data modeled with the standard Hill equation.
# qHTS protocol for CellTiter Glo NIH 3T3 cellular assay
# [Step] [Parameter] [Value] [Description]
# 1. Reagent; 5 uL; 1000 NIH 3T3 cells/well
# 2. Time; 5 hr; 37 °C incubation
# 4. Controls; 23 nL; Tamoxifen 0.34 uM to 100 uM & Doxorubicin 0.02 nM to 100 uM
# 5. Time; 40 hr; 37 °C incubation
# 6. Reagent; 5 uL; CellTiter Glo reagent
# 7. Time; 20 min; Room Temperature
# 8. Detection; Luminescence; Viewlux plate reader
# Keywords: cell viability, cytotoxicity, NIH 3T3 cell line, luminescence, NTPHTS, NTPHTS_NCGC, NIEHS, EPA, DSSTox, MLSMR, MLSCN, NIH Roadmap, qHTS, NCGC
# Potency means the concentration at half of the fitted maximal effect.
Compound,"activity change, negative = cytotoxicity",Potency
NC(=O)N/N=C/c1ccc([N+](=O)[O-])o1,-81.4% (active),
CC12CCC(CC1)C(C)(C)O2,-17.6%,
CC1(C)[C@@H]2CC[C@@]1(C)C(=O)C2,3.67%,
COC(=O)C1=C(C)NC(C)=C(C(=O)OC)C1c1ccccc1[N+](=O)[O-],,2 µM (active)
CCCCCCCCCCCCOS(=O)(=O)O,,inactive
[Cl][In]([Cl])[Cl],7.87%,
NCCNCCNCCN,-22.8%,
Cc1cc(CC(=O)O)n(C)c1C(=O)c1ccc(Cl)cc1,-19%,
Cc1cc2nc3c(=O)[nH]c(=O)nc-3n(C[C@H](O)[C@H](O)[C@H](O)CO)c2cc1C,-3.61%,
NC(=O)c1ncn([C@@H]2O[C@H](CO)[C@@H](O)[C@H]2O)n1,,25.1 µM (active)
NCCNCCNCCNCCN,-26.5%,
Oc1cccc(O)c1,-18.2%,
COc1ccccc1O,,inactive
CCCCOC(=O)c1ccc(O)cc1,-9.54%,
O=C1O[C@H]([C@@H](O)CO)C(O)=C1O,-10.3%,
